# L929 necroptosis: blocks zVAD induced death of L929 cells; L929 zVAD necroptosis rescue, ATP luminescence, 24 h; with zVAD 60 µM; viability rescue, % at 10 µM; 220,000 compounds, 0.38% hits; AID 1377;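 active means activation, scaled between plate controls, above about 75%, limit read from the data; inactive means activation under that limit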;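 further: 0% = zVAD with DMSO and 100% = DMSO alone without zVAD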
# TNF death inh: TNF-alpha cell death inhibition in Jurkat FADD-/- cells; 220,000 compounds, 0.068% hits; Jurkat FADD-/- TNF necroptosis rescue, ATP luminescence, 24 h; 0 = TNF only, 100 = no-TNF cells; activation (protection from cell death), % at 10 µM; AID 463075;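 active means activation, meaning protection from cell death, of at least 50% relative to plate controls; inactive means activation below 50%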;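 further: necroptosis triggered by 40 ng/mL TNF-alpha added together with compound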
# S1P4 ag: activates the human S1P4 receptor; O95977; S1P4-expressing cell line, agonist reporter assay; activation, % at 4.98 µM; 220,000 compounds, 0.35% hits; AID 1509; in the data active means activation above about 11%;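 further: 0% = DMSO vehicle and 100% = reference agonist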
# Target sequence (O95977 whole entry, looked up): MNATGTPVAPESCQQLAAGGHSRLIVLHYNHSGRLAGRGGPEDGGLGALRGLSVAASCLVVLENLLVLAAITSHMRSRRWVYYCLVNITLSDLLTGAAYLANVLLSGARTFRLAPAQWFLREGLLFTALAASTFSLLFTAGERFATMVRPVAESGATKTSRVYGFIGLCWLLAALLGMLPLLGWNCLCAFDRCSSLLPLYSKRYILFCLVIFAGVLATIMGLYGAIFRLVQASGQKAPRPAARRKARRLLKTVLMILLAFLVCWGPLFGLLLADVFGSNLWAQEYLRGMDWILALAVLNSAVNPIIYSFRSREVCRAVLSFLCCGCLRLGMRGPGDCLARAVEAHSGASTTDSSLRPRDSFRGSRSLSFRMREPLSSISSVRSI
# S1P4 antag: human S1P4 receptor antagonism | AID 1510 | O95977 | 220,000 compounds, 0.26% hits | inhibition, % at 4.98 µM | S1P4-expressing cells, antagonist mode, reporter read-out; in the data active means inhibition above about 29%;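 further: 0% = wells stimulated with agonist and 100% = vehicle wells without agonist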
# HSV augment: increases HSV replication in cells; HSV replication augmentation in cells, fold increase; maximum fold increase; 220,000 compounds, 0.005% hits; AID 1956; in the data active means maximum fold increase above about 1.5; tested in PC3 cells
# Hsp70 activator: transcriptional activators of Hsp70; HeLa Hsp70 promoter luciferase reporter, luminescence; scaled: vehicle 0, proteasome-inhibitor control 100%; 200,000 compounds, 0.04% hits; activation, % at 10 µM; AID 1203;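 active means activation above the mean across all tested compounds plus 3 SD, cutoff set per campaign, cut at about 5.5% in these data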;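 further: 100% = MG132 at 30 µM as the positive control and 0% = DMSO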
# zVAD death conf: confirmed blocker of zVAD induced death in L929 cells; shares compounds with L929 necroptosis; L929 zVAD-induced necroptosis rescue, ATP luminescence, 24 h; activation (protection from necroptosis), % at 10 µM; 760 compounds, 16% hits; AID 463117;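 active means mean protection from necroptosis of at least 50% over duplicate tests; inactive means mean protection below 50%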;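 further: 0% = cells with zVAD alone and 100% = vehicle cells without zVAD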
# Active calls of the source: *; i = inactive; . = no result shown; ! = not active in a repeat. Rows were chosen to be rich in hits. Some 1% of all compounds tested hit in one or more screens of this group.
SMILES,L929 necroptosis,TNF death inh,S1P4 ag,S1P4 antag,HSV augment,Hsp70 activator,zVAD death conf
C(=N\Nc1ncnc2nc[nH]c12)/c1cccs1,77*,-3,0,-17,i,0,40
O=C(Nc1ccc(Cl)cc1)Nc1cnccn1,76*,0,0,-13,i,0,7
Oc1ccc(Nc2nnc(-c3ccc(O)cc3)c3ccccc23)cc1,81*,-2,-2,20,i,0,1
O=C(NN1CCCCC1)c1ccc(COc2ccc(Cl)cc2)cc1,2,0,-1,-22,i,0,.
CCOC(CNC(=O)c1ccc2c(c1)ncn2-c1ccc(F)c(F)c1)OCC,78*,1,0,-3,i,0,3
O=C(c1ccc(F)cc1)n1ccc(-c2cnc(-c3ccccc3)s2)n1,83*,6,-4,-6,i,0,0
Cc1nc(-c2ccccc2)sc1-c1ccn[nH]1,80*,10,1,-14,i,0,40
COc1ccc(NC(=O)Nc2nc3c(s2)CCCC3)cc1,79*,8,0,-5,i,0,33
COC(=O)c1cc(S(=O)(=O)C(C)C)c(S(C)=O)s1 (stereo not drawn),77*,2,-1,-8,i,.,11
O=C(Cc1ccccc1F)NCC1(N2CCOCC2)CCCCC1,0,0,0,-14,i,.,.
COc1cc(/C=N/NC(=O)C(=O)Nc2ccccn2)ccc1O,0,0,0,-18,i,0,.
CC(C)(C)c1cc(NC(=O)Nc2ccc(Cl)cc2Cl)no1,54,3,-1,9,i,.,.
O=C(NC(Nc1nc2ccc([N+](=O)[O-])cc2s1)(C(F)(F)F)C(F)(F)F)c1cccnc1,4,-11,1,17,i,0,.
O=C(Cn1c2ccccc2c(=O)c2ccccc21)Nc1cccc(F)c1,1,1,3,-11,i,0,.
CCOc1ccccc1NC(=O)Nc1cnccn1,80*,-2,0,8,i,0,2
CC(C)NC(=S)NC(=O)c1ccc(-c2ccccc2)cc1,0,3,0,0,i,0,.
COc1ccc(NC(=O)Nc2ccc(Br)cn2)cc1,79*,9,1,-23,i,0,10
O=C(O)c1ccc(/C=N/Nc2ccc(C(F)(F)F)cn2)cc1,88*,58*,-1,0,i,0,12
CCCCCCn1c(COc2ccccc2F)nnc1SCC(=O)c1c(N)n(C)c(=O)n(C)c1=O,10,1,1,-14,i,0,.
Clc1ccc(/C=N/Nc2ccccn2)cc1,81*,18,1,-15,i,0,45
O=C(Nc1ccccc1)Nc1ccccn1,77*!,1,1,-14,i,0,3
CS(=O)(=O)N1CCCC(C(=O)Nc2ccc3c(c2)OCCO3)C1 (stereo not drawn),34,0,-1,-9,i,0,.
CN1c2ccccc2Oc2nnc(Cl)cc21,1,1,0,2,i,0,.
COc1cc(OC)cc(C(=O)Oc2ccc(/C=N/Nc3nc4ccccc4s3)cc2OC)c1,77*,3,-1,-12,i,0,5
CCC(=O)n1nc(-c2ccc(OC)cc2)nc1NCc1cccs1,76*,2,1,-11,i,0,0
SMILES,L929 necroptosis,TNF death inh,S1P4 ag,S1P4 antag,HSV augment,Hsp70 activator,zVAD death conf
Cc1ccc(N=Nc2c(N)[nH]n3c(=O)cc(C)nc23)cc1,76*,2,2,-19,i,0,0
CC1=Nc2ccccc2/C1=C/c1c(N)n2c(S(=O)(=O)C(C)C)nsc2nc1=O,-1,0,1,-13,i,0,.
CCC(=O)Nc1ccc(C(=O)NNC(=O)COc2cc(C)ccc2C)cc1,85*,1,-1,1,i,0,45
O=C(Nc1cnccn1)Nc1ccccc1Cl,79*,-2,1,-27,i,0,2
Cc1ccc(S(=O)(=O)ON=C2CCN(S(=O)(=O)c3ccccc3)CC2)cc1,1,-1,-1,-12,i,0,.
COc1cc(/C=N/Nc2ncc(C(F)(F)F)cc2Cl)cc(OC)c1O,0,0,1,-11,i,0,.
O=C(NC1C/C(=N/O)c2cc3c(cc21)OCO3)C(F)(F)F (stereo not drawn),1,-1,1,1,i,0,.
Cc1ccc(NC(=O)n2ccc(-c3ccc(-n4ccnc4)cc3)n2)cc1,82*,14,3,-13,i,0,50
Nc1ncnc2c1ncn2[C@@H]1O[C@H](CO)[C@@H](O)[C@H]1O,3,1,2,-17,i,0,.
COc1cc(SC)ccc1C(=O)Nc1ccc(C)cc1,46,2,-2,9,i,0,.
CC(=O)Nc1ccc(/C=N/Nc2nc3ccccc3[nH]2)cc1,88*,-3,1,-7,i,0,2
Cc1[nH]c2ccccc2c1C(=O)C(=O)NCCc1ccc(S(N)(=O)=O)cc1,1,1,0,-71,i,0,.
O=C(COc1ccc(/C=N/NC(=O)C(=O)N2CCCCCC2)cc1)Nc1ccccc1Cl,78*,0,0,-19,.,0,45
NC(=O)c1ccccc1,1,1,0,-8,i,0,.
Cn1c(/C=N/Nc2nc3ccccc3[nH]2)nc2ccccc21,5,-5,1,-9,i,1,.
Cc1ccc(NC(=O)Nc2ccc(Cl)cn2)cc1,83*,3,1,-18,i,0,1
Cc1nc(-c2ccccc2)sc1-c1ccnn1C,1,-1,0,-8,i,0,.
COc1ccccc1NS(=O)(=O)c1cccc(C(=O)N/N=C(\C)c2ccc(-n3ccnc3)cc2)c1,76*,2,-2,-17,i,0,38
COc1ccc(OCC(=O)Nc2ccc(C)c(S(=O)(=O)N(C)C)c2)cc1,81*,0,1,-2,i,0,2
O=C(Nc1ccc(Cl)cc1)Nc1ccccc1Sc1ncc([N+](=O)[O-])s1,0,-20,1,13,i,.,.
COc1cc(/C=N/Nc2nc3ccccc3s2)cc([N+](=O)[O-])c1O,76*,25,0,8,i,.,1
FC(F)(F)c1cnc(Sc2nc3nccc(-c4ccc(Cl)cc4)n3n2)c(Cl)c1,0,-6,0,-6,.,0,.
c1ccc(-c2cnc(-c3cccnc3)o2)cc1,79*,-14,2,-7,i,0,47
NC(=O)c1ccc(-c2ncc(-c3ccccc3)o2)cc1,79*,-5,2,-19,i,0,63*
CCC(=O)n1nc(-c2cccnc2)nc1NCc1ccc(OC)cc1,1,0,-1,-23,i,0,.
